# Results as given in the supplement of paper PMC8728848.
# Many of the other results were omitted from the sample, so the strongest signals are more common in it than they were.
# Key:
# Assay in all cases: glycan array binding signal (z-score within array); higher = stronger binding
# Settings in all cases: glycan notation: IUPAC condensed, linker removed
# Fuc(a1-2)Gal = target: Fuc(a1-2)Gal
# In short: (§1)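 The Consortium for Functional Glycomics database supplied 3228 glycan arrays, of which those lacking an available protein sequence were dropped. The binding signal, a within-array Z-score, was averaged across arrays of the same protein sequence and across linkers. Negative scores can be read as non-binding.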
# Fuc(a1-2)Gal(b1-3)GlcNAc = target: Fuc(a1-2)Gal(b1-3)GlcNAc
# In short: as §1
# [1] = target: Fuc(a1-2)Gal(b1-3)GlcNAc(b1-3)[Gal(b1-4)GlcNAc(b1-6)]Gal(b1-4)Glc
# In short: as §1
# [2] = target: Fuc(a1-2)Gal(b1-3)[Fuc(a1-4)]GlcNAc
# In short: as §1
# [3] = target: Fuc(a1-2)Gal(b1-4)Fuc(a1-3)]GlcNAc(b1-2)Man(a1-3)[Fuc(a1-2)Gal(b1-4)[Fuc(a1-3)]GlcNAc(b1-2)Man(a1-6)]Man(b1-4)GlcNAc(b1-4)GlcNAc
# In short: as §1
# [4] = target: Fuc(a1-2)Gal(b1-4)GlcNAc6S
# In short: as §1
# [5] = target: Fuc(a1-2)[Gal(a1-3)]Gal(b1-4)GlcNAc(b1-6)GalNAc
# In short: as §1
# [6] = target: Fuc(a1-2)[GalNAc(a1-3)]Gal(b1-3)GalNAc(b1-3)Gal(a1-4)Gal(b1-4)Glc
# In short: as §1
# [7] = target: Fuc(a1-2)[GalNAc(a1-3)]Gal(b1-3)GlcNAc(b1-6)GalNAc
# In short: as §1
# [8] = target: Gal(a1-3)[Gal(a1-4)]Gal(b1-4)GlcNAc
# In short: as §1
# [9] = target: Gal(b1-3)GlcNAc(a1-3)Gal(b1-4)GlcNAc
# In short: as §1
# Gal(b1-3)GlcNAc(b1-2)Man = target: Gal(b1-3)GlcNAc(b1-2)Man
# In short: as §1
# [10] = target: Gal(b1-3)[Fuc(a1-4)]GlcNAc(b1-2)Man
# In short: as §1
# [11] = target: Gal(b1-3)[Fuc(a1-4)]GlcNAc(b1-3)Gal(b1-3)[Fuc(a1-4)]GlcNAc
# In short: as §1
# [12] = target: Gal(b1-3)[Neu5Ac(b2-6)]GalNAc
# In short: as §1
# Gal(b1-4)GlcNAc = target: Gal(b1-4)GlcNAc
# In short: as §1
# [13] = target: Gal(b1-4)GlcNAc(b1-2)[Gal(b1-4)GlcNAc(b1-4)]Man(a1-3)[GlcNAc(b1-4)][Gal(b1-4)GlcNAc(b1-2)Man(a1-6)]Man(b1-4)GlcNAc(b1-4)GlcNAc
# In short: as §1
# [14] = target: Gal(b1-4)GlcNAc(b1-3)Gal(b1-4)GlcNAc(b1-2)Man(a1-3)[Gal(b1-4)GlcNAc(b1-3)Gal(b1-4)GlcNAc(b1-2)Man(a1-6)]Man(b1-4)GlcNAc(b1-4)GlcNAc
# In short: as §1
# [15] = target: Gal(b1-4)GlcNAc(b1-3)Gal(b1-4)GlcNAc(b1-3)Gal(b1-4)GlcNAc(b1-2)Man(a1-3)[Gal(b1-4)GlcNAc(b1-3)Gal(b1-4)GlcNAc(b1-3)Gal(b1-4)GlcNAc(b1-2)Man(a1-6)]Man(b1-4)GlcNAc(b1-4)GlcNAc
# In short: as §1
# [16] = target: GalNAc(b1-4)GlcNAc(b1-2)Man
# In short: as §1
# Glc(a1-6)Glc(a1-6)Glc = target: Glc(a1-6)Glc(a1-6)Glc
# In short: as §1
# [17] = target: GlcNAc(a1-4)Gal(b1-4)GalNAc
# In short: as §1
# [18] = target: GlcNAc(a1-4)Gal(b1-4)GlcNAc(b1-3)Gal(b1-4)GlcNAc
# In short: as §1
# [19] = target: GlcNAc(a1-6)Gal(b1-4)GlcNAc
# In short: as §1
# [20] = target: GlcNAc(b1-3)Gal(b1-4)GlcNAc(b1-3)Gal(b1-4)GlcNAc(b1-2)Man(a1-3)[GlcNAc(b1-3)Gal(b1-4)GlcNAc(b1-3)Gal(b1-4)GlcNAc(b1-2)Man(a1-6)]Man(b1-4)GlcNAc(b1-4)GlcNAc
# In short: as §1
# [21] = target: GlcNAc(b1-3)Gal(b1-4)GlcNAc(b1-3)Gal(b1-4)GlcNAc(b1-2)[GlcNAc(b1-3)Gal(b1-4)GlcNAc(b1-3)Gal(b1-4)GlcNAc(b1-6)]Man(a1-6)[GlcNAc(b1-3)Gal(b1-4)GlcNAc(b1-3)Gal(b1-4)GlcNAc(b1-2)Man(a1-3)]Man(b1-4)GlcNAc(b1-4)[Fuc(a1-6)]GlcNAc
# In short: as §1
# [22] = target: GlcNAc(b1-3)Gal(b1-4)GlcNAc(b1-3)Gal(b1-4)GlcNAc(b1-3)Gal(b1-4)GlcNAc(b1-2)[GlcNAc(b1-3)Gal(b1-4)GlcNAc(b1-3)Gal(b1-4)GlcNAc(b1-3)Gal(b1-4)GlcNAc(b1-6)]Man(a1-6)[GlcNAc(b1-3)Gal(b1-4)GlcNAc(b1-3)Gal(b1-4)GlcNAc(b1-3)Gal(b1-4)GlcNAc(b1-2)Man(a1-3)]Man(b1-4)GlcNAc(b1-4)[Fuc(a1-6)]GlcNAc
# In short: as §1
# [23] = target: GlcNAc(b1-4)GlcNAc(b1-4)GlcNAc
# In short: as §1
# [24] = target: GlcNAc6S(b1-3)Gal(b1-4)GlcNAc
# In short: as §1
# [25] = target: Man(a1-2)Man(a1-2)Man(a1-6)[Man(a1-3)]Man
# In short: as §1
# Man(a1-2)Man(a1-3)Man = target: Man(a1-2)Man(a1-3)Man
# In short: as §1
# [26] = target: Man(a1-2)Man(a1-6)[Man(a1-3)]Man(a1-6)[Man(a1-2)Man(a1-2)Man(a1-3)]Man
# In short: as §1
# [27] = target: Neu5Ac(a2-3)Gal(b1-3)GlcNAc(b1-2)Man
# In short: as §1
# [28] = target: Neu5Ac(a2-3)Gal(b1-3)GlcNAc(b1-2)Man(a1-3)[GlcNAc(b1-4)][Neu5Ac(a2-3)Gal(b1-3)GlcNAc(b1-2)Man(a1-6)]Man(b1-4)GlcNAc(b1-4)GlcNAc
# In short: as §1
# [29] = target: Neu5Ac(a2-3)Gal(b1-3)[Neu5Ac(a2-6)]GlcNAc(b1-3)[Fuc(a1-3)[Gal(b1-4)]GlcNAc(b1-6)]Gal(b1-4)Glc
# In short: as §1
# [30] = target: Neu5Ac(a2-3)Gal(b1-4)GlcNAc(b1-2)Man(a1-3)[GlcNAc(b1-4)][Neu5Ac(a2-3)Gal(b1-4)GlcNAc(b1-2)Man(a1-6)]Man(b1-4)GlcNAc(b1-4)GlcNAc
# In short: as §1
# [31] = target: Neu5Ac(a2-3)Gal(b1-4)GlcNAc(b1-3)Gal(b1-4)GlcNAc(b1-3)Gal(b1-4)GlcNAc(b1-2)Man(a1-3)[Neu5Ac(a2-3)Gal(b1-4)GlcNAc(b1-3)Gal(b1-4)GlcNAc(b1-3)Gal(b1-4)GlcNAc(b1-2)Man(a1-6)]GalNAc
# In short: as §1
# [32] = target: Neu5Ac(a2-3)Gal(b1-4)GlcNAc(b1-3)Gal(b1-4)GlcNAc(b1-6)[Gal(b1-3)]GalNAc
# In short: as §1
# [33] = target: Neu5Ac(a2-3)Gal(b1-4)GlcNAc(b1-6)GalNAc
# In short: as §1
# [34] = target: Neu5Ac(a2-3)Gal(b1-4)GlcNAc(b1-6)[Gal(b1-3)]GalNAc
# In short: as §1
# [35] = target: Neu5Ac(a2-3)[GalNAc(b1-4)]Gal(b1-4)GlcNAc
# In short: as §1
# [36] = target: Neu5Ac(a2-3)[Neu5Ac(a2-6)]GalNAc
# In short: as §1
# Neu5Ac(a2-6)Gal(b1-4)Glc = target: Neu5Ac(a2-6)Gal(b1-4)Glc
# In short: as §1
# [37] = target: Neu5Ac(a2-6)Gal(b1-4)GlcNAc(b1-2)Man(a1-3)[Neu5Ac(a2-6)Gal(b1-4)GlcNAc(b1-2)Man(a1-6)]Man(b1-4)GlcNAc(b1-4)[Fuc(a1-6)]GlcNAc
# In short: as §1
# [38] = target: Neu5Ac(a2-6)Gal(b1-4)GlcNAc(b1-2)Man(a1-6)[Man(a1-3)]Man(b1-4)GlcNAc(b1-4)GlcNAc
# In short: as §1
# [39] = target: Neu5Ac(a2-6)Gal(b1-4)GlcNAc(b1-2)[Neu5Ac(a2-6)Gal(b1-4)GlcNAc(b1-4)]Man(a1-3)[GlcNAc(b1-4)][Neu5Ac(a2-6)Gal(b1-4)GlcNAc(b1-2)[Neu5Ac(a2-6)Gal(b1-4)GlcNAc(b1-6)]Man(a1-6)]Man(b1-4)GlcNAc(b1-4)GlcNAc
# In short: as §1
# [40] = target: Neu5Ac(a2-6)Gal(b1-4)GlcNAc(b1-3)Gal(b1-3)GlcNAc
# In short: as §1
# [41] = target: Neu5Ac(a2-6)Gal(b1-4)GlcNAc(b1-3)Gal(b1-4)GlcNAc(b1-3)Gal(b1-4)GlcNAc(b1-2)Man(a1-3)[Neu5Ac(a2-6)Gal(b1-4)GlcNAc(b1-3)Gal(b1-4)GlcNAc(b1-3)Gal(b1-4)GlcNAc(b1-2)Man(a1-6)]GalNAc
# In short: as §1
# [42] = target: Neu5Gc(a2-3)Gal(b1-3)[Fuc(a1-4)]GlcNAc
# In short: as §1
binder,measurement,setting,value
Als3-N (Candida albicans) (protein) KTITGVFNSFNSLTWSNAATYNYKGPGTPTWNAVLGWSLDGTSASPGDTFTLNMPCVFKFTTSQTSVDLTAHGVKYATCQFQAGEEFMTFSTLTCTVSNTLTPSIKALGTVTLPLAFNVGGTGSSVDLEDSKCFTAGTNTVTFNDGGKKISINVDFERSNVDPKGYLTDSRVIPSLNKVSTLFVAPQCANGYTSGTMGFANTYGDVQIDCSNIHVGITKGLNDWNYPVSSESFSYTKTCSSNGIFITYKNVPAGYRPFVDAYISATDVNSYTLSYANEYTCAGGYWQRAPFTLRWTGYRNSDAGSNGIVIVATTRTVTDSTTAVTTLPFDPNRDKTKTIEILKPIPTTTITTSYVGVTTSYLTKTAPIGETATVIVDIPYHTTTTVTSKWTGTITSTTTHTNPTDSIDTVIVQVP,glycan array binding signal (z-score),Fuc(a1-2)Gal,-0.276
same,glycan array binding signal (z-score),Fuc(a1-2)Gal(b1-3)GlcNAc,-0.288
same,glycan array binding signal (z-score),[1],-0.291
same,glycan array binding signal (z-score),[2],-0.271
same,glycan array binding signal (z-score),[3],2.75
same,glycan array binding signal (z-score),[4],-0.257
same,glycan array binding signal (z-score),[5],-0.082
same,glycan array binding signal (z-score),[6],-0.14
same,glycan array binding signal (z-score),[7],-0.223
same,glycan array binding signal (z-score),[8],-0.221
same,glycan array binding signal (z-score),[9],2.03
same,glycan array binding signal (z-score),Gal(b1-3)GlcNAc(b1-2)Man,0.065
same,glycan array binding signal (z-score),[10],0.115
same,glycan array binding signal (z-score),[11],2.42
same,glycan array binding signal (z-score),[12],0.915
same,glycan array binding signal (z-score),Gal(b1-4)GlcNAc,-0.168
same,glycan array binding signal (z-score),[13],-0.288
same,glycan array binding signal (z-score),[14],8.26
same,glycan array binding signal (z-score),[15],3.26
same,glycan array binding signal (z-score),[16],0.231
same,glycan array binding signal (z-score),Glc(a1-6)Glc(a1-6)Glc,-0.244
same,glycan array binding signal (z-score),[17],-0.081
same,glycan array binding signal (z-score),[18],-0.232
same,glycan array binding signal (z-score),[19],-0.233
same,glycan array binding signal (z-score),[20],3.11
same,glycan array binding signal (z-score),[21],2.36
same,glycan array binding signal (z-score),[22],3.08
same,glycan array binding signal (z-score),[23],-0.099
same,glycan array binding signal (z-score),[24],-0.1
same,glycan array binding signal (z-score),[25],-0.257
same,glycan array binding signal (z-score),Man(a1-2)Man(a1-3)Man,-0.226
same,glycan array binding signal (z-score),[26],-0.361
same,glycan array binding signal (z-score),[27],-0.29
same,glycan array binding signal (z-score),[28],-0.11
same,glycan array binding signal (z-score),[29],-0.237
same,glycan array binding signal (z-score),[30],-0.08
same,glycan array binding signal (z-score),[31],4.72
same,glycan array binding signal (z-score),[32],0.08
same,glycan array binding signal (z-score),[33],-0.202
same,glycan array binding signal (z-score),[34],-0.233
same,glycan array binding signal (z-score),[35],2.21
same,glycan array binding signal (z-score),[36],-0.049
same,glycan array binding signal (z-score),Neu5Ac(a2-6)Gal(b1-4)Glc,-0.187
same,glycan array binding signal (z-score),[37],-0.102
same,glycan array binding signal (z-score),[38],-0.309
same,glycan array binding signal (z-score),[39],-0.151
same,glycan array binding signal (z-score),[40],-0.283
same,glycan array binding signal (z-score),[41],2.56
same,glycan array binding signal (z-score),[42],-0.341
